# D2 PAM-1 = positively modulates the human D2 dopamine receptor allosterically; P14416; HEK293 T-REx D2, calcium flux, EC20 dopamine potentiation; potentiation, % at 10 µM; 0.34% of 340,000 active;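 active = potentiation over 3 SD above the plate norm, cut at about 30% in these data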; note: 0% is about no effect
# Target sequence (P14416 whole entry, looked up): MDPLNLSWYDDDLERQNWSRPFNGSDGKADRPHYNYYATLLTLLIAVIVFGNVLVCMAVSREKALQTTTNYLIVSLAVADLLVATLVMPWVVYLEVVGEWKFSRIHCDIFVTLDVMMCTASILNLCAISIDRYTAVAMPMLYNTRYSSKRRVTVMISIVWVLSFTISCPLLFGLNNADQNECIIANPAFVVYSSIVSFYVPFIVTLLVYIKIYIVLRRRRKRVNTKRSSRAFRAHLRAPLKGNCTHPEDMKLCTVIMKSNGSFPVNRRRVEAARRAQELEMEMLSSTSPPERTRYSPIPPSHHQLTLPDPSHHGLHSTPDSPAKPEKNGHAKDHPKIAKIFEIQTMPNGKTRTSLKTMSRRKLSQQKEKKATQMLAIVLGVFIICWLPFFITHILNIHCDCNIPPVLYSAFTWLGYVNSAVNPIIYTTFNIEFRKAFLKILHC
#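 Potentiation of an EC20 dopamine calcium response is measured in a force-coupled, tetracycline-inducible Hek293 Trex D2 line. Compound-only kinetic reads over 180 s flag agonists before dopamine addition.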
# D2 ag-1 = D2 dopamine receptor (human) agonism; 0.53% of 340,000 active; activation, % at 2 µM; HEK293 T-REx D2 cells, calcium flux agonist mode;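 active = activation over 3 SD above normal in the single-dose calcium agonist read, cut at about 30% in these data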; note: 0% is about no effect
#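 Calcium-flux readout, 1 cycle/sec over 180 s following compound pin transfer, in inducible HEK293 Trex D2 cells (force-coupled); dopamine controls included. Positive calcium responses during this window marked compounds as potential agonists.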
# D2 antagonist = antagonizes the human D2 dopamine receptor. inhibition, % at 10 µM. 2% of 340,000 active. P14416. HEK293 TREx D2 cells, calcium flux, dopamine EC80; in the data active = inhibition above about 30%; inactive = below that, where a call was filed; note: 0% is about no effect
#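 Cells plated overnight at 30 C with tetracycline; no-wash calcium dye, 30–90 min RT; 10 s baseline; compound pinned; 180 s read; EC80 dopamine added; another 180 s read.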
# D2 ag-2 = human D2 receptor agonism in beta-arrestin assay; P14416; DiscoveRx PathHunter D2 beta-arrestin, luminescence, 90 min; 100% = 57 uM dopamine signal; activation, % (no concentration beside the values); 0.084% of 360,000 active; AID 624465; in the data active = activation above about 40%; inconclusive = between about 15% and that limit
#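 DiscoveRx PathHunter D2 beta-arrestin cells (2,100/well) attached overnight, then compound-stimulated 90 min at 37 C in HBSS/10 mM HEPES/0.1% Tween-20 buffer; beta-galactosidase complementation read by luminescence after 1 h at ambient temperature. Dopamine 57 uM final (EC100) as control.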
# D2 PAM-2 = potentiates the human D2 dopamine receptor allosterically. P14416. 0.23% of 360,000 active. AID 624464. DiscoveRx D2 beta-arrestin cells, luminescence, 90 min; 100% = 57 uM dopamine signal. potentiation, % (no concentration beside the values); in the data active = potentiation above about 50%; inconclusive = mostly about 30% to 49%
#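 PathHunter D2 cells, attached overnight at 37 deg C, received compound in DMSO plus dopamine at EC20 (50 nM final) for 90 min at 37 deg C. Beta-arrestin recruitment was read as luminescence after 1 h with detection reagent at ambient temperature.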
# * marks the source's active call; other numbers are inactive results; ? = inconclusive; nt = not tested or not shown. Compounds with a hit are over-represented: about 2.4% of the library has one in this group of screens.
SMILES,D2 PAM-1,D2 ag-1,D2 antagonist,D2 ag-2,D2 PAM-2
CC(C)(C)C(=O)NC(=S)NNC(=O)C(c1ccccc1)c1ccccc1,-10.9,99.0*,75.3*,-15.8,-21.0
CCc1nnc(NC(=O)CCC(=O)Nc2ccc(C)cc2)s1,-8.6,1.0,43.2*,-8.9,-10.9
O=C(O)c1ccc(Cl)c(S(=O)(=O)Nc2cccc(C(=O)Nc3cccc(C(F)(F)F)c3)c2)c1,nt,nt,nt,-0.8,3.1
Cc1nn(C(=O)c2cc3sccc3[nH]2)c(C)c1C,-2.5,-0.1,33.6*,-0.4,-3.5
CCCCN1C(=O)c2ccc(C(=O)N(C)CC(=O)Nc3ccc(OCC)c(OCC)c3)cc2C1=O,nt,nt,nt,-4.8,-12.7
Cc1ccc(CN2CCC(c3cc(-c4cccs4)n[nH]3)CC2)cc1,-21.0,1.1,69.9*,1.3,-18.1
O=C(COc1cccc([N+](=O)[O-])c1)NN1C(=O)c2ccccc2C1=O,-2.0,-0.5,-7.3,-2.0,-11.4
Cc1cc(NC(=O)CCC(=O)N(C2CC2)C2(C(=O)NC3CCCC3)CCC(C)CC2)no1 (configuration not stated),-2.1,0.2,37.2*,-2.9,-6.1
CCCCN1C(=O)c2ccc(C(=O)Nc3ccccc3N3CCOCC3)cc2C1=O,6.8,2.7,43.8*,-6.1,-28.0
Cc1ccc(N(Cc2cccs2)C(=O)COc2ccccc2[N+](=O)[O-])cc1,5.9,nt,nt,nt,nt
Cc1ccc(C(C)C)c(OCC(=O)N/N=C/c2cccn2C)c1,-4.4,-0.2,0.7,-7.0,-27.4
COc1ccc(S(=O)(=O)N2CCN(Cc3ccc4c(c3)OCO4)CC2)c2ccccc12,-10.1,0.4,31.3*,-3.3,-4.6
COC(=O)c1sc(=S)n(-c2ccccc2OC)c1N,31.3*,-0.4,0.3,-0.8,-1.9
O=c1oc(-c2ccco2)nc2ccccc12,6.3,1.0,36.3*,-1.8,3.2
COc1cc2c(cc1O)C(Cc1ccc(O)cc1)NCC2 (configuration not stated),-24.0,-0.4,74.1*,-2.1,-24.9
Cc1nn(Cc2ccccc2)c(C)c1NC(=O)c1noc2c1CCc1ccccc1-2,30.8*,-0.4,-3.5,0.4,-3.6
CC(C)C[C@H](NC(=O)N1CCN(c2ccccc2)CC1)C(=O)O,nt,nt,nt,1.9,-0.2
Cc1cc(O)c2c(C)c(CC(=O)N3CCN(C(=O)C4COc5ccccc5O4)CC3)c(=O)oc2c1 (configuration not stated),2.6,-2.4,0.2,0.6,-0.4
Nc1ccc2oc(-c3ccccc3Cl)cc(=O)c2c1O,4.2,0.0,50.3*,4.1,1.9
COC(=O)CC1COc2ccccc2N1C(=O)c1ccc(C(C)(C)C)cc1 (configuration not stated),-18.0,33.0*,6.6,?,59.1*
COc1ccc(OC)c(NC(=O)C(CCSC)NS(=O)(=O)c2cccs2)c1 (configuration not stated),-1.7,-0.3,32.4*,1.1,-5.3
CN(CCOc1ccc(Cl)c(Cl)c1)Cc1ccccc1,-25.2,-0.5,65.4*,-2.5,-4.4
O=c1c2ccccc2[nH]c(=S)n1CCCN1CCN(c2ccccc2)CC1,4.9,0.6,-23.8,?,?
COC(=O)C1CCN(S(=O)(=O)c2cc3c4c(c2)CC(=O)N4CCC3)CC1,-2.7,1.3,nt,nt,nt
Nc1[nH]n2c(=O)c3c(nc2c1N=Nc1ccc(Cl)cc1)CCCC3,1.3,0.3,2.4,-2.3,-5.5
SMILES,D2 PAM-1,D2 ag-1,D2 antagonist,D2 ag-2,D2 PAM-2
O=C1C(=O)c2c(C(=O)c3ccccc3)coc2-c2ccccc21,1.3,-0.1,14.4,?,70.9*
CCN1CCN(C2=C(NS(=O)(=O)c3ccc(NC(C)=O)cc3)C(=O)c3ccccc3C2=O)CC1,-1.9,0.4,4.2,10.7,-16.8
CCc1ccc(NS(=O)(=O)c2ccc3oc(=O)c4ncn(CC)c4c3c2)cc1,7.5,0.2,nt,nt,nt
COc1cccc(NC(=S)N(CCCN2CCCC(C)C2)Cc2cccs2)c1 (configuration not stated),-28.4,2.5,59.1*,0.7,-14.6
CN(C)c1ccnc(Oc2ccc(Cl)cc2)c1C#N,42.0*,0.2,-19.0,-2.2,-7.7
COCCn1c(SCC(=O)Nc2cc(C)on2)nc2cc(Cl)ccc2c1=O,72.0*,0.0,1.4,0.8,-11.7
Cc1ccc(N2CC(C(=O)OCc3ccc([N+](=O)[O-])cc3)CC2=O)cc1 (configuration not stated),30.6*,0.5,-16.5,-1.4,-2.5
O=C(NN1C(=O)/C(=C/c2cc([N+](=O)[O-])ccc2O)SC1=S)c1ccccc1O,-9.4,0.8,-2.0,nt,nt
Cc1cccc(NC2=C/C(=N/S(=O)(=O)c3cccs3)c3ccccc3C2=O)c1,5.5,-1.5,-10.3,?,95.7*
COc1ccccc1NC(=O)C1=C(C)Nc2ncnn2C1c1cccn1C (configuration not stated),-6.9,0.5,nt,nt,nt
Cc1ccc(S(=O)(=O)N(C)C)cc1NC(=S)NC(=O)C12CC3CC(CC(C3)C1)C2,3.7,-0.8,9.1,1.3,10.4
c1ccc(-c2csc3ncnc(N4CCN(Cc5ccc6c(c5)OCO6)CC4)c23)cc1,-14.4,0.0,-5.7,-2.0,-19.2
CC(C)n1c(O)c(N=NC(=O)CNC(=O)c2cccnc2)c2ccccc21,2.7,-0.1,40.9*,-5.0,-33.8
COc1cccc(OCc2cc(C(=O)NCc3cnc4ccccn34)no2)c1,15.5,0.3,-17.2,5.8,-4.4
CCCCNc1sc(S(=O)(=O)CCC)nc1S(=O)(=O)c1ccc(C)cc1,12.6,-0.5,nt,nt,nt
CCOc1ccc(NS(=O)(=O)c2ccc3[nH]c4c(c3c2)CCCCC4)cc1,-1.4,0.9,nt,nt,nt
O=C(ONC1=NCCCCC1)c1ccc(Cl)cc1,4.7,0.6,7.2,?,?
Cc1c(C(=O)Nc2ccc3c(c2)OCCO3)sc2nc(-c3ccccc3)cn12,-4.4,-1.2,72.8*,3.2,-7.0
N/C(Cc1ccc([N+](=O)[O-])cc1)=N\OC(=O)c1ccco1,nt,nt,nt,52.7*,21.0
CCNc1ccc2noc3c2c1C(=O)c1ccccc1-3,nt,nt,nt,10.7,70.3*
COc1cc(C2NC(=O)NC(C)=C2C(=O)OCc2ccc(C)cc2)cc(OC)c1O (configuration not stated),22.5,1.5,-5.9,-0.2,-3.0
CCOC(=O)C1CCCN(C(=O)c2ccc3nc(-c4cccc(OC)c4)oc3c2)C1 (configuration not stated),0.7,-0.8,-10.5,0.6,-10.6
O=[N+]([O-])c1nn(-c2ccc3c(c2)OCCO3)n(O)c1=NCc1ccc(F)cc1,15.4,-1.4,-11.1,?,142.5*
CCc1ccc(C2(O)CC(C(F)(F)F)=NN2C(=O)Cc2ccc([N+](=O)[O-])cc2)cc1 (configuration not stated),-4.8,-0.2,32.8*,-3.4,-12.5
N#CCO/N=C/C(=O)Nc1ccc(F)cc1F,5.8,-0.8,53.2*,-3.6,-2.6
O=C(Nc1cccc2ccccc12)c1ccc([N+](=O)[O-])o1,-11.4,0.2,1.5,2.0,7.8
Cn1c(=O)c(NCCc2ccccc2)c2c3c(cccc31)C(=O)c1ccccc1-2,-10.8,87.3*,71.7*,0.3,-6.5
CC(=O)Nc1cc(C(=O)NCc2ccc(C)cc2)ccc1Sc1ccc(C)cc1,9.7,0.9,nt,nt,nt

# Bioassay records (PubChem BioAssay)
